Assay results reported in the supplement of paper PMC12067926.

Tests used:
Test in all cases: relative growth (AUC of 72 h growth curve relative to DMSO control, dAUC) (ratio); higher = more growth (less inhibition), active = hit call of the paper
Conditions in all cases: 20 µM;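 active = growth AUC significantly below the DMSO wells by Dunnett test; inactive = the rest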
Community 7 = system: Community 7
Outline: (§1)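 Whole sediment communities and bacterial isolates from Icelandic stream sediments and Silwood Park soil were brought to carrying capacity in Luria–Bertani medium. They were then diluted 1:100 into 96-well plates with each chemical at 20 µM in 1% DMSO, and A600 was recorded every hour for 72 h. The area under each growth curve, integrated by spline, was averaged across three biological replicates. This figure, divided by the mean of the DMSO controls, gives relative growth (dAUC).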

Community 8 = system: Community 8
Outline: as §1

Community 9 = system: Community 9
Outline: as §1

[1] = system: Flavobacterium 1 (Flavobacterium glaciei)
Outline: as §1

[2] = system: Flavobacterium 2 (Flavobacterium succinicans)
Outline: as §1

[3] = system: Hymenobacter 1 (Hymenobacter glaciei)
Outline: as §1

[4] = system: Microbacterium 1 (Microbacterium arborescens)
Outline: as §1

[5] = system: Neobacillus 1 (Neobacillus soli)
Outline: as §1

[6] = system: Oryzobacter 1 (Oryzobacter terrae)
Outline: as §1

[7] = system: Paenibacillus 1 (Paenibacillus castaneae)
Outline: as §1

[8] = system: Prolinoborus 1 (Prolinoborus fasciculus)
Outline: as §1

[9] = system: Pseudomonas 1 (Pseudomonas baetica)
Outline: as §1

[10] = system: Pseudomonas 2 (Pseudomonas vancouverensis)
Outline: as §1

[11] = system: Pseudomonas 3 (Pseudomonas mandelii)
Outline: as §1

[12] = system: Pseudomonas 4 (Pseudomonas peli)
Outline: as §1

[13] = system: Pseudomonas 5 (Pseudomonas baetica)
Outline: as §1

[14] = system: Pseudomonas 6 (Pseudomonas sp.)
Outline: as §1

[15] = system: Rhizobium 1 (Rhizobium herbae)
Outline: as §1

[16] = system: Serratia 1 (Serratia sp. 2015-2462-01)
Outline: as §1

[17] = system: Sphingomonas 2 (Sphingomonas sp.)
Outline: as §1

Measured: relative growth

Cc1cc(C)nc(Nc2ccccc2)n1
inactive: Community 7 1.09 | Community 8 1.03 | Community 9 1.03 | [1] 1.01 | [2] 0.983 | [3] 1.1 | [4] 1.03 | [5] 0.999 | [6] 0.978 | [7] 0.762 | [8] 0.979 | [9] 0.925 | [10] 0.956 | [11] 1.03 | [12] 0.947 | [13] 0.99 | [14] 1.03 | [15] 0.868 | [16] 0.937 | [17] 0.984

CCc1cccc(C)c1N(C(=O)CCl)[C@@H](C)COC
inactive: Community 7 1.12 | Community 8 1.05 | Community 9 0.948 | [1] 0.984 | [2] 0.967 | [3] 1.04 | [4] 1.04 | [5] 0.981 | [6] 1.06 | [7] 0.974 | [8] 1.01 | [9] 1.09 | [10] 0.996 | [11] 1 | [12] 0.993 | [13] 1.03 | [14] 1.13 | [15] 0.952 | [16] 0.985 | [17] 0.791

CC(C)OC(=O)Nc1cccc(Cl)c1
inactive: Community 7 1.07 | Community 8 1.01 | Community 9 1.09 | [1] 0.971 | [2] 1.03 | [3] 1.09 | [4] 1.04 | [5] 1.09 | [6] 0.999 | [7] 1.12 | [8] 0.976 | [9] 0.905 | [10] 0.958 | [11] 1.04 | [12] 0.981 | [13] 0.991 | [14] 0.921 | [15] 0.876 | [16] 0.974 | [17] 0.926

CC(Oc1ccc(Oc2nc3ccc(Cl)cc3o2)cc1)C(=O)O (stereo not given)
inactive: Community 7 1.01 | Community 8 1.01 | Community 9 1.07 | [1] 0.971 | [2] 1.09 | [3] 1.05 | [4] 0.986 | [5] 1.05 | [6] 0.998 | [7] 1.11 | [8] 0.978 | [9] 0.948 | [10] 1 | [11] 0.97 | [12] 1.01 | [13] 0.962 | [14] 0.916 | [15] 1.07 | [16] 1.04 | [17] 1.12

N#Cc1nn(-c2c(Cl)cc(C(F)(F)F)cc2Cl)c(N)c1[S+]([O-])C(F)(F)F (stereo not given)
inactive: Community 7 0.995 | Community 8 1.05 | Community 9 1.04 | [1] 0.977 | [2] 1.01 | [3] 1.05 | [4] 1 | [5] 0.993 | [6] 0.998 | [7] 1.02 | [8] 0.897 | [9] 0.913 | [10] 0.948 | [11] 0.94 | [12] 0.987 | [13] 1.01 | [14] 0.962 | [15] 0.971 | [16] 0.96 | [17] 0.983

CCCCC(C#N)(Cn1cncn1)c1ccc(Cl)cc1 (stereo not given)
inactive: Community 7 0.991 | Community 8 0.904 | Community 9 0.937 | [1] 0.856 | [2] 0.885 | [3] 0.912 | [4] 0.925 | [5] 0.942 | [6] 1.12 | [7] 0.97 | [8] 0.947 | [9] 0.939 | [10] 0.943 | [11] 0.993 | [12] 0.927 | [13] 0.963 | [14] 0.907 | [15] 0.958 | [16] 0.973 | [17] 0.96

Oc1ccc(Cl)cc1Cc1cc(Cl)ccc1O
active: Community 8 0.654 | Community 9 0.327 | [1] 0.0108 | [2] 0.00242 | [3] 0.0173 | [5] 0.731 | [6] 0.00429 | [7] 0.00339 | [8] 0.0645 | [10] 0.755 | [11] 0.8 | [12] 0.674 | [13] 0.817 | [15] 0.0117 | [16] 0.46 | [17] 0.0145
inactive: Community 7 0.862 | [4] 0.869 | [9] 0.805 | [14] 0.922

COc1cc(C)c(C(=O)c2c(OC)ccc(Br)c2C)c(OC)c1OC
inactive: Community 7 0.987 | Community 8 1.08 | Community 9 1.12 | [1] 0.992 | [2] 1.02 | [3] 1.16 | [4] 1.03 | [5] 1.06 | [6] 1.07 | [7] 0.965 | [8] 1.01 | [9] 0.978 | [10] 1.01 | [11] 1 | [12] 1.02 | [13] 0.991 | [14] 0.939 | [15] 0.937 | [16] 1.02 | [17] 1.04

CCNC(=O)NC(=O)/C(C#N)=N/OC
inactive: Community 7 1.13 | Community 8 1.02 | Community 9 0.993 | [1] 1.01 | [2] 0.994 | [3] 1.02 | [4] 0.986 | [5] 0.997 | [6] 0.977 | [7] 0.994 | [8] 0.954 | [9] 0.924 | [10] 0.96 | [11] 0.993 | [12] 0.981 | [13] 0.986 | [14] 1.03 | [15] 1.06 | [16] 1 | [17] 0.919

CSc1nnc(C(C)(C)C)c(=O)n1N
inactive: Community 7 1 | Community 8 1.04 | Community 9 1.05 | [1] 1.03 | [2] 1.02 | [3] 1.04 | [4] 1 | [5] 1.02 | [6] 1.03 | [7] 1.02 | [8] 0.951 | [9] 0.717 | [10] 0.997 | [11] 0.984 | [12] 1.01 | [13] 0.998 | [14] 0.948 | [15] 0.958 | [16] 0.995 | [17] 0.779

C[C@@H]1[C@@H](c2ccc(Cl)cc2)SC(=O)N1C(=O)NC1CCCCC1
inactive: Community 7 1.05 | Community 8 1.05 | Community 9 1.05 | [1] 0.937 | [2] 1.02 | [3] 1.12 | [4] 1.04 | [5] 1.06 | [6] 0.912 | [7] 1.02 | [8] 0.994 | [9] 0.933 | [10] 0.976 | [11] 1.02 | [12] 1 | [13] 1.05 | [14] 1.13 | [15] 0.964 | [16] 1 | [17] 0.987

COP(=S)(OC)Oc1ccc(SC)c(C)c1
inactive: Community 7 0.973 | Community 8 1 | Community 9 1.02 | [1] 0.934 | [2] 0.998 | [3] 1.01 | [4] 0.99 | [5] 0.955 | [6] 1.02 | [7] 1.02 | [8] 0.975 | [9] 0.988 | [10] 0.973 | [11] 1.01 | [12] 0.957 | [13] 1.01 | [14] 1.01 | [15] 0.937 | [16] 0.998 | [17] 0.974

CCOc1ccc(C(C)(C)COCc2cccc(Oc3ccccc3)c2)cc1
inactive: Community 7 1.04 | Community 8 1.06 | Community 9 0.965 | [1] 0.785 | [2] 0.958 | [3] 0.929 | [4] 1.04 | [5] 0.881 | [6] 1.05 | [7] 0.942 | [8] 0.909 | [9] 1.14 | [10] 0.998 | [11] 1.02 | [12] 0.914 | [13] 0.991 | [14] 1.02 | [15] 0.851 | [16] 0.956 | [17] 0.967
